Assay outcomes from PubChem.
FBA Mtb inh = Mtb FBA enzyme inhibitors, primary screen, biochemical, fluorescence, strain H37Rv. Fructose-bisphosphate aldolase (Mycobacterium tuberculosis (strain ATCC 25618 / H37Rv)), …. purified M. tuberculosis FBA, fluorescence read-out. inhibition, % at 1 µM. actives 2.3% (n = 360,000); in the data active means inhibition above about 27%;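 further: 0% = vehicle and 100% = reference inhibitor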
Target sequence (P9WQA3 whole entry, looked up): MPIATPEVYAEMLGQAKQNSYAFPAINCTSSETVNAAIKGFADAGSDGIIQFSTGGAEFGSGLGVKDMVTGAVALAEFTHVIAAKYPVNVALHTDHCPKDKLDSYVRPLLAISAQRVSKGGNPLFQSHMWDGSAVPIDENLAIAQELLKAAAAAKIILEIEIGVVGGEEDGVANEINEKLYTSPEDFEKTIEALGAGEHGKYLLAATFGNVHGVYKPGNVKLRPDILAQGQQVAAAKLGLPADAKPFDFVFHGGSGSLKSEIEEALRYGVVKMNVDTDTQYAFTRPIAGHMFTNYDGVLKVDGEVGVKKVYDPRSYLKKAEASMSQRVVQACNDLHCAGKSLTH
PrPC surface inh = inhibitors of human cell surface prion protein PrPC, primary screen, cell-based, TR-FRET. Major prion protein (Homo sapiens), P04156. TR-FRET read-out. inhibition, % at 13.8 µM. actives 0.43% (n = 370,000). AID 720596, 2013; in the data active means inhibition above about 24%; further: 0% = median of the test wells and 100% = reference compound wells
RecA splice inh = Mtb RecA intein splicing inhibitors, primary screen, biochemical, fluorescence, HTS. cell-free RecA intein splicing. actives 0.75% (n = 290,000). inhibition, % (test concentration not listed). Protein RecA (Mycobacterium tuberculosis (strain ATCC 25618 / H37Rv)), P9WHJ3; in the data active means inhibition above about 30%;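 further: 0% = vehicle wells and 100% = reference inhibitor control wells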
BJeLR lethal = MLPCN primary cell-based screen for lethality selective to Ras in HRASV12 cells. BJeLR (HRASV12) viability, CellTiter-Glo ATP luminescence, 48 h. inhibition, % (test concentration not listed). actives 0.17% (n = 300,000); in the data active means inhibition above about 50%
GDH-TPI inh = GDH-TPI coupling enzyme inhibitors, primary screen, artefact control for M. tuberculosis FBA inhibitor project, biochemical, absorbance, full deck; actives 1.2% (n = 360,000); inhibition, % at 4.8 µM; GDH-TPI coupled enzyme counterscreen, NADH absorbance; in the data active means inhibition above about 30%;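 further: 0% = DMSO wells and 100% = wells lacking the enzyme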
Starred values were filed as active, the others as inactive; x = no result given; + = active, no number. Sampled rows, rich in hits. Any-hit rate of the full collection: about 4.2%.

SMILES | FBA Mtb inh | PrPC surface inh | RecA splice inh | BJeLR lethal | GDH-TPI inh
COc1cc2c(cc1NCc1ccc3c(c1)OCO3)oc1ccccc12 | 21.4 | 6.3 | 1.3 | 7.2 | 15.0
COc1cccc2[nH]c3c(=O)n(CCN(C)C)cnc3c12 | 116.9* | -1.8 | -0.9 | -4.5 | 22.5
O=C(N/N=C\c1ccc(Cl)s1)c1ccc(Cn2cccn2)o1 | -1.4 | 4.5 | -2.4 | -4.1 | 37.4*
Clc1ccc(-c2cn3cccnc3n2)cc1Cl | 70.0* | -6.2 | 0.9 | 4.9 | 15.1
O=C(OCc1cn(Cc2c(F)cccc2F)nn1)N1CCOCC1 | x | 0.0 | x | x | x
Cc1nn(C(C)C(=O)N2CCCCC2)c(=O)c2c1sc1ccccc12 (centres undefined) | 2.0 | 0.2 | -5.9 | 4.9 | -8.1
CCS(=O)(=O)c1ccc(C=NNc2nc3ccccc3o2)cc1 | -2.4 | -4.2 | x | x | 37.0*
Cc1ccc(NC(=O)CSc2nnc(-c3cccnc3)n2Cc2ccco2)cc1C | x | -1.4 | x | x | x
CCOCCCNC(=O)C(NC(=O)CNC(C)=O)c1ccc(Cl)cc1 (centres undefined) | 0.1 | 3.4 | 1.2 | 0.5 | -6.2
Cc1ccc(/C=N/Nc2nc(C(C)(C)C)cs2)o1 | -1.2 | 5.4 | 2.8 | -0.7 | 1.3
CCOc1cccc(C=NNc2nc(=O)cc(C(=O)OC)s2)c1O | x | 2.5 | x | x | x
O=C1OCCN1C(=O)[C@H]1[C@H](c2ccc([N+](=O)[O-])cc2)C(c2cccc(Cl)c2)=NN1c1ccc(Br)cc1 | -4.2 | 6.1 | x | x | 10.9
CN(C(=O)c1cc2c(=O)n3ccccc3nc2n1C)C1CCCCC1 | + | 0.0 | -349.1 | 2.6 | 18.6
CCOc1cc(/C=N/Nc2ncnc(Cl)c2N)ccc1O | -3.3 | -13.1 | -6.2 | -4.7 | 33.5*
CCOC(=O)CC1=NN(c2ccccc2)C(=O)C1 | 3.1 | -6.2 | 65.9* | 1.2 | -7.3
CCOc1cccc(/C=N/NC(=O)c2cccnc2)c1O | -3.6 | 2.8 | -1.6 | 6.4 | 30.8*
N/C(Cc1cccc2ccccc12)=N\OC(=O)c1cccs1 | x | x | 33.0* | 10.4 | x
CCCc1cc(=O)oc2c3c(cc(OCC(=O)NCCCn4ccnc4)c12)OC(C)(C)CC3 | 169.7* | 1.3 | 0.4 | 4.7 | 15.7
CC(C)(C)c1ccc(C(=O)Nc2cc(Cl)c(F)cc2C(=O)O)cc1 | x | 4.3 | x | x | x
O=C(OCC#CCSc1nnc(-c2cccc3ccccc23)o1)c1ccccc1 | x | -8.2 | x | x | x
Cc1ccc2[nH]c3c(c2c1)CCCC3NC(=O)CCl (centres undefined) | -5.5 | x | 0.0 | 59.9* | 2.5
COc1cccc(/C=C2\SC(=O)N(CCC(=O)N3CCC(C(=O)O)CC3)C2=O)c1 | -1.1 | -17.6 | -0.4 | 13.7 | 46.1*
O=C(C(=O)N1CCN(S(=O)(=O)c2ccc(C(F)(F)F)cc2)CC1)c1cccc(C(F)(F)F)c1 | x | 1.7 | x | x | x
O=S1(=O)c2c(cccc2N2CCSCC2)Oc2ccccc2CN1Cc1cn(Cc2ccc(C(F)(F)F)cc2)nn1 | x | 6.3 | x | x | x
CCCCNC(=O)c1nc(-c2ccncc2)oc1-c1ccccc1 | + | 4.5 | x | x | x
SMILES | FBA Mtb inh | PrPC surface inh | RecA splice inh | BJeLR lethal | GDH-TPI inh
CCCCCn1c(C)c(CC(=O)Nc2ccc(Oc3cccnc3)c(C)c2)c2ccccc21 | x | 12.4 | x | x | x
Cc1cccc(NC(=O)NCc2ccc3c(c2)cc(C)n3C)c1 | -3.4 | 22.1 | 5.0 | 8.1 | 7.5
Nc1ccccc1-c1nc2ccccc2[nH]1 | + | 4.1 | -36.6 | 1.2 | 11.4
Cc1ccc(/C=N\Nc2cn[nH]c(=O)c2Cl)cc1 | -1.9 | -16.4 | -1.1 | 17.4 | 48.0*
COC(=O)c1cccc(Cn2ccc3ccc(-c4ccc5ccn(C(=O)C6CC6)c5c4)cc32)c1 | x | -2.7 | x | x | x
CC1CCN(C(=O)c2cc(Cl)nc3ccccc23)CC1 | 2.1 | 1.8 | -5.5 | -3.7 | -0.7
O=C(O)c1ccccc1NC(=O)C1CCCO1 (centres undefined) | 4.6 | 7.3 | 0.4 | 5.0 | 1.8
COc1ccc(-c2cn3cccnc3n2)cc1F | + | -12.3 | -3.9 | 4.3 | 12.0
COc1cccc(CNC2CCC23CCC(C)CC3)c1 (centres undefined) | x | -3.9 | x | x | x
CCCCn1nc2cc(C(=O)NCc3ccc(OC(F)(F)F)cc3)ccc2c1OC | 29.3* | 1.6 | 1.3 | -3.6 | 5.2
O=C(O)C1SCCN1S(=O)(=O)c1ccc(N=NN2CCOCC2)cc1 (centres undefined) | 165.3* | 4.5 | -0.2 | -2.9 | 18.5
O=C1CC(N2CCOCC2)=NC(=O)N1c1ccc(Br)cc1 | x | -2.9 | x | x | x
Cc1cc(C)n2cc(CSc3nnc(-c4ccccc4)c(-c4ccccc4)n3)nc2n1 | 0.3 | 5.6 | x | x | -3.4
COc1ccc(N2CCCN(CC(=O)Nc3ccc(Cl)c(Cl)c3)CC2)cc1 | x | 4.5 | x | x | x
c1ccc(-c2c3ccccc3nc3[nH]c4ccccc4c23)cc1 | 31.4* | x | -3.6 | -5.2 | 13.4
Cc1ccccc1N/N=C/c1sc(=O)n(Cc2cccc(C(=O)O)c2)c1Cl | -2.4 | 0.3 | 10.4 | -1.1 | 38.7*
COC(=O)C1CN(Cc2ccccc2)CCS(=O)(=O)N1Cc1cn(Cc2ccc(C)cc2)nn1 (centres undefined) | x | 4.5 | x | x | x
OCCNc1cnc2ccccc2n1 | 26.7 | -0.7 | -1.9 | -4.0 | 11.0
COc1ccc(-c2nc(C#N)c(N3CCC(C(N)=O)CC3)o2)cc1 | + | 0.9 | 0.0 | 1.2 | 16.2
Nc1nc(NCCN2CCOCC2)nc(NCc2ccccc2)c1[N+](=O)[O-] | -3.3 | 3.0 | -0.6 | 8.5 | 48.3*
COc1cc(C#Cc2c(-c3cncn3C)n(C)c3ccc(-c4ccc(OC)c(OC)c4)cc23)cc(OC)c1 | 24.4 | -4.7 | x | x | 4.4
O=c1/c(=C/c2ccco2)sc2n1CN(c1ccccc1)CN=2 | -3.3 | -10.2 | 0.9 | -1.1 | 31.7*
CN1CCN(c2ccc(C=O)cc2)CC1 | -2.6 | -0.6 | 0.5 | 1.0 | 37.3*
O=C(OCC#CCSc1nnc(-c2ccc(F)cc2)o1)c1ccc(F)cc1 | x | 7.8 | x | x | x
Cc1ccsc1C(=O)N/N=C/c1ccc2c(c1)OCO2 | -2.3 | -7.7 | -2.4 | 34.2 | 35.6*
CCOc1cccc(C(c2c(C)n(C)n(-c3ccccc3)c2=O)c2c(C)n(C)n(-c3ccccc3)c2=O)c1OC | -4.6 | -1.9 | -0.6 | -3.1 | -1.5
O=C(COCc1ccccc1)N1CCC(Oc2cccnc2)CC1 | x | -5.0 | x | x | x
COc1ccc2cc(C=NS(=O)(=O)c3ccc(C)cc3)n(C)c2c1 | 0.8 | -0.5 | x | x | 35.5*
COc1cc(/C=C/c2nc3ccccc3c(=O)n2-c2cccc(O)c2)ccc1O | -4.2 | -0.3 | -4.2 | 1.4 | 46.9*
CN1C(c2ccccc2)CC(=NO)CC1c1ccccc1 (centres undefined) | 2.2 | 7.9 | 1.5 | 7.9 | 9.6
